Data from the supplement of paper PMC8728848.
Only a selection was taken, and the strongest signals are over-represented in it overall.

Assays:
Assay in all cases: glycan array binding signal (z-score within array); higher = stronger binding
Conditions in all cases: glycan notation: IUPAC condensed, linker removed
[1] = target: Fuc(a1-2)Gal(b1-3)GlcNAc(b1-2)Man(a1-3)[Fuc(a1-2)Gal(b1-3)GlcNAc(b1-2)Man(a1-6)]Man(b1-4)GlcNAc(b1-4)[Fuc(a1-6)]GlcNAc
Outline: (§1)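 The binding signal is a Z-score computed within each array and averaged over linkers. Arrays of the same protein sequence at different concentrations or buffers were also averaged together. Data originate from 3228 arrays in the Consortium for Functional Glycomics database, kept only where the protein sequence was available.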

[2] = target: Fuc(a1-2)Gal(b1-4)Fuc(a1-3)]GlcNAc(b1-2)Man(a1-3)[Fuc(a1-2)Gal(b1-4)[Fuc(a1-3)]GlcNAc(b1-2)Man(a1-6)]Man(b1-4)GlcNAc(b1-4)GlcNAc
Outline: as §1

Fuc(a1-2)Gal(b1-4)Glc6S = target: Fuc(a1-2)Gal(b1-4)Glc6S
Outline: as §1

Fuc(a1-2)Gal(b1-4)GlcNAc = target: Fuc(a1-2)Gal(b1-4)GlcNAc
Outline: as §1

[3] = target: Fuc(a1-2)Gal(b1-4)GlcNAc(b1-2)Man(a1-3)[Fuc(a1-2)Gal(b1-4)GlcNAc(b1-2)Man(a1-6)]Man(b1-4)GlcNAc(b1-4)[Fuc(a1-6)]GlcNAc
Outline: as §1

[4] = target: Fuc(a1-2)Gal(b1-4)GlcNAc(b1-6)GalNAc
Outline: as §1

[5] = target: Fuc(a1-2)Gal(b1-4)[Fuc(a1-3)]GlcNAc(b1-3)GalNAc
Outline: as §1

[6] = target: Fuc(a1-2)Gal3S(b1-4)GlcNAc
Outline: as §1

[7] = target: Fuc(a1-2)[Gal(a1-3)]Gal(b1-3)GlcNAc(b1-3)GalNAc
Outline: as §1

[8] = target: Fuc(a1-2)[Gal(a1-3)]Gal(b1-4)GlcNAc(b1-2)Man(a1-3)[Fuc(a1-2)[Gal(a1-3)]Gal(b1-4)GlcNAc(b1-2)Man(a1-6)]Man(b1-4)GlcNAc(b1-4)[Fuc(a1-6)]GlcNAc
Outline: as §1

[9] = target: Fuc(a1-2)[GalNAc(a1-3)]Gal(b1-3)GlcNAc(b1-2)Man(a1-3)[Fuc(a1-2)[GalNAc(a1-3)]Gal(b1-3)GlcNAc(b1-2)Man(a1-6)]Man(b1-4)GlcNAc(b1-4)[Fuc(a1-6)]GlcNAc
Outline: as §1

[10] = target: Fuc(a1-2)[GalNAc(a1-3)]Gal(b1-4)GlcNAc(b1-2)Man(a1-3)[Fuc(a1-2)[GalNAc(a1-3)]Gal(b1-4)GlcNAc(b1-2)Man(a1-6)]Man(b1-4)GlcNAc(b1-4)[Fuc(a1-6)]GlcNAc
Outline: as §1

[11] = target: Fuc(a1-2)[GalNAc(a1-3)]Gal(b1-4)GlcNAc(b1-3)Gal(b1-4)GlcNAc(b1-3)Gal(b1-4)GlcNAc
Outline: as §1

[12] = target: Fuc(a1-2)[GalNAc(a1-3)]Gal(b1-4)[Fuc(a1-3)]GlcNAc(b1-3)GalNAc
Outline: as §1

[13] = target: Fuc(a1-3)[Gal(b1-4)]GlcNAc(b1-2)Man(a1-3)[Fuc(a1-3)[Gal(b1-4)]GlcNAc(b1-2)Man(a1-6)]Man(b1-4)GlcNAc(b1-4)GlcNAc
Outline: as §1

[14] = target: Fuc(a1-3)[GalNAc(b1-4)]GlcNAc6S
Outline: as §1

Gal(a1-2)Gal = target: Gal(a1-2)Gal
Outline: as §1

[15] = target: Gal(a1-3)Gal(b1-4)[Fuc(a1-3)]GlcNAc
Outline: as §1

Gal(b1-3)Gal = target: Gal(b1-3)Gal
Outline: as §1

Gal(b1-3)GalNAc(b1-3)Gal = target: Gal(b1-3)GalNAc(b1-3)Gal
Outline: as §1

[16] = target: Gal(b1-3)GalNAc(b1-3)Gal(a1-4)Gal(b1-4)Glc
Outline: as §1

[17] = target: Gal(b1-3)GlcNAc(a1-3)Gal(b1-4)GlcNAc
Outline: as §1

[18] = target: Gal(b1-3)GlcNAc(b1-3)Gal(b1-4)GlcNAc(b1-2)[Gal(b1-3)GlcNAc(b1-3)Gal(b1-4)GlcNAc(b1-6)]Man(a1-6)[Gal(b1-3)GlcNAc(b1-3)Gal(b1-4)GlcNAc(b1-2)Man(a1-3)]Man(b1-4)GlcNAc(b1-4)[Fuc(a1-6)]GlcNAc
Outline: as §1

[19] = target: Gal(b1-3)[Fuc(a1-4)]GlcNAc(b1-6)GalNAc
Outline: as §1

[20] = target: Gal(b1-3)[Neu5Ac(a2-6)]GlcNAc(b1-4)Gal(b1-4)Glc
Outline: as §1

Gal(b1-4)Glc = target: Gal(b1-4)Glc
Outline: as §1

B1: Epa8 (Candida glabrata) (protein)
chain: MGSSHHHHHHSSGLVPRGSHMASSRALSDYPLGCSPLLGTKLTPGLSMELYEYPLDNHGIGPHCWDPAYLNPEYPRTGFESHKLIGTAQNVMSLNFEHRTQDCHVEFSNLPASFNFPDQITLTNFTMLLYGYFKPKESGRYRFHMEADDLLLMNLGAGNAFDCCAHEATRNNLGDYIAYDIWAGTRKDVEVFLEKEVFYPLRLFFNNRDGRAALDFSYYLNGATEPGTDIPELLFSLPDGESCPAYI
B1 was tested, and the “glycan array binding signal (z-score)” value [1] was 0.141, the “glycan array binding signal (z-score)” value [2] was 4.2 and the “glycan array binding signal (z-score)” value (Fuc(a1-2)Gal(b1-4)Glc6S) was 0.004. The “glycan array binding signal (z-score)” value (Fuc(a1-2)Gal(b1-4)GlcNAc) was -0.45, the “glycan array binding signal (z-score)” value [3] was -0.33 and the “glycan array binding signal (z-score)” value [4] was 0.724. For the same binder, the “glycan array binding signal (z-score)” value [5] was 2.63, the “glycan array binding signal (z-score)” value [6] was -0.437 and the “glycan array binding signal (z-score)” value [7] was 0.166. For the same binder, the “glycan array binding signal (z-score)” value [8] was 0.03, the “glycan array binding signal (z-score)” value [9] was 0.09 and the “glycan array binding signal (z-score)” value [10] was 0.443. For the same binder, the “glycan array binding signal (z-score)” value [11] was 0.493, the “glycan array binding signal (z-score)” value [12] was 3.16 and the “glycan array binding signal (z-score)” value [13] was -0.093. For the same binder, the “glycan array binding signal (z-score)” value [14] was -0.401, the “glycan array binding signal (z-score)” value (Gal(a1-2)Gal) was -0.54 and the “glycan array binding signal (z-score)” value [15] was -0.506. The “glycan array binding signal (z-score)” value (Gal(b1-3)Gal) was 0.171, the “glycan array binding signal (z-score)” value (Gal(b1-3)GalNAc(b1-3)Gal) was -0.026 and the “glycan array binding signal (z-score)” value [16] was 0.394. The “glycan array binding signal (z-score)” value [17] was 1.57, the “glycan array binding signal (z-score)” value [18] was 2.13 and the “glycan array binding signal (z-score)” value [19] was 2.52. For the same binder, the “glycan array binding signal (z-score)” value [20] was -0.392 and the “glycan array binding signal (z-score)” value (Gal(b1-4)Glc) was -1.15.
